Experiment [1] in a line: P. berghei load reduction in hepatocytes – cell-based, HepG2, luciferase luminescence, HepG2 viability, primary screen (AID 624349).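 Also: 100% = mean of DMSO negative control wells on the same plate.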 Conditions: P. berghei liver stage in HepG2, luciferase luminescence, concentration not given here; parasite load remaining: stronger effect = lower value; viability: measured here: HepG2 viability without parasites.
Experiment [2] can be described thus: EMT-state selective cytotoxicity in co-culture – imaging, PC-3E GFP, TEM4-18 mCherry, primary screen (AID 1345086;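 active = compounds killing one labelled cell type while sparing the other, by normalised counts and ratio limits, not self-fluorescent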;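 as to all read-outs here: cells exposed to compound for 72 h before imaging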;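 as to red/green cell ratio (normalised): normalised mesenchymal count divided by normalised epithelial count so high means epithelial killing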). Conditions: PC-3E GFP / TEM4-18 mCherry co-culture, imaging cell counts, at 1 µM; for red/green cell ratio (normalised): actives lie on both sides, counts scaled to control wells, 1 = unselective.
Experiment [3] is described as follows: viability loss with induced miR-34 in A549 – imaging, A549 dox-inducible miR-34, nuclei and caspase counts, primary screen (AID 1347080;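 active = compounds whose cell count with miR-34 switched on is under 0.7 times the count with it off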). Conditions: A549 miR-34 inducible, Hoechst nuclei count, 48 h.
The nature of experiment [4]: compounds altering viability of human ES cells (AID 493140; call rule not given here;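 also: cells exposed to compounds for four days before counting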). Conditions: human embryonic stem cell survival screen; stronger effect = higher value.
Where [5] appears, read: measured here: epithelial PC-3E GFP cell survival.
Setting [6] is: measured here: mesenchymal TEM4-18 mCherry cell survival.
Setting [7] is: stronger effect = lower value, cell number ratio, induced over uninduced.
[8] abbreviates: measured here: relative caspase fold change +Dox/-Dox.
Setting [9] is: measured here: total cells with miR-34 induction, stronger effect = lower value.
Setting [10] is: measured here: total cells without miR-34 induction.

Usually viability stands for a read-out of living cells in per cent, often relative to untreated cells.

SMILES strings stand for the structures. Several values for one entry are separate records, joined by “and”; a condition that tells them apart may be missing. Equal values may be shown once. Activity calls are given as the source filed them. Rule as the data show it, unless noted: active = parasite load remaining mostly below about 12% (no sharp cut-off); inactive = mostly above about 10%. Numbered stars: 1 amine (or outer) side, 2 acyl side, 3 side chain; on linkers, the order of the positions; unused ones are H or OH. Bridge positions count the residues as written; N and C are the ends. Square brackets hold non-standard residues; d marks the D form. Peptide text beside a SMILES is read from it. * marks the point of attachment. ξ: configuration not given here. ΔAla(E,3-NHCONH2) = NC(=O)N/C=C(/N)C(=O)O; X1 = NC1=NCCC(C(N[*:1])C(=O)[*:2])N1; ξβ3hOrn = NCCCC(N)CC(=O)*; Dap = NC[CH](N)C(=O)O

Regarding `CC(=O)Nc1ccc(S(=O)(=O)Nc2onc(C)c2C)cc1`, the parasite load remaining in experiment [1] is 53.8% (inactive). Besides, in experiment [1], the viability was 98%. Further, in experiment [2], the red/green cell ratio (normalised) is 0.94 (inactive). In addition, the normalised cell number was 1 in experiment [2] (setting [5]) and 0.93 in experiment [2] (setting [6]). Moreover, the fold change was 0.897 (inactive) in experiment [3] (setting [7]) and 5 in experiment [3] (setting [8]). Moreover, the figures for the cell count in experiment [3] (setting [9]) and in experiment [3] (setting [10]) were 11800 and 13200, respectively.
With `CC(C)c1c(C(=O)c2ccccc2)c(-c2ccccc2)c(-c2ccc(F)cc2)n1CC[C@@H](O)C[C@@H](O)CC(=O)O`, in experiment [1], the parasite load remaining was 174% (inactive) and 44.6% (inactive). The viability in experiment [1] is 88% and 103%. Moreover, in experiment [2], the red/green cell ratio (normalised) was 0.86 (inactive). The values for the normalised cell number in experiment [2] (setting [5]) and in experiment [2] (setting [6]) were 1.3 and 1.12, respectively. For the same compound, the fold change was 0.867 (inactive) in experiment [3] (setting [7]) and 3.4 in experiment [3] (setting [8]). The values for the cell count in experiment [3] (setting [9]) and in experiment [3] (setting [10]) were 9140 and 10500, respectively.
On to `CC(=O)Nc1cc2ccccc2oc1=O`, for which the survival in experiment [4] is 3.5 (inactive). Further, in experiment [1], the parasite load remaining was 90.5% (inactive). In experiment [1], the viability was found to be 77.8%. Also, the red/green cell ratio (normalised) in experiment [2] is 0.74 (inactive). The normalised cell number in experiment [2] (setting [5]) was 1.29; in experiment [2] (setting [6]), 0.95. For the same compound, the fold change was 0.955 (inactive) in experiment [3] (setting [7]) and 0.792 in experiment [3] (setting [8]). Moreover, the cell count in experiment [3] (setting [9]) turned out to be 8640; in experiment [3] (setting [10]), 9040.
Regarding `NCCCC(N)CC(=O)NCC1NC(=O)C(CO)NC(=O)C(N)CNC(=O)C(C2CCN=C(N)N2)NC(=O)/C(=C\NC(N)=O)NC1=O` (stereo not drawn) (H-[Dap]S[Dap](ξβ3hOrn)[ΔAla(E,3-NHCONH2)][X1]; lactam 1-C; configuration not given here), the parasite load remaining in experiment [1] was 84% (inactive) and 54.2% (inactive). For the same compound, the viability in experiment [1] is 74.9% and 94.9%. In addition, the red/green cell ratio (normalised) in experiment [2] was 0.98 (inactive). In addition, the normalised cell number in experiment [2] (setting [5]) was found to be 1.11; in experiment [2] (setting [6]) it was 1.09. The fold change in experiment [3] (setting [7]) was 0.856 (inactive); in experiment [3] (setting [8]), 1.07. For the same compound, the values for the cell count in experiment [3] (setting [9]) and in experiment [3] (setting [10]) were 11300 and 13200, respectively.
Take `CC1=C(C(=O)O)N2C(=O)[C@@H](NC(=O)[C@H](N)C3=CCC=CC3)C2SC1` (some centres not stated): the parasite load remaining in experiment [1] was 74.8% (inactive) and 68.7% (inactive). Also, in experiment [1], the viability is 77.3% and 102%. For the same compound, the red/green cell ratio (normalised) in experiment [2] is 1 (inactive). For the same compound, the normalised cell number was 1.13 in experiment [2] (setting [5]) and 1.14 in experiment [2] (setting [6]). Besides, the fold change is 0.89 (inactive) in experiment [3] (setting [7]) and 4.9 in experiment [3] (setting [8]). Besides, the results for the cell count in experiment [3] (setting [9]) and in experiment [3] (setting [10]) were 11000 and 12400, respectively.
On to `CC(C)(C)NCC(O)COc1cccc2c1CCCC2=O` (configuration not stated), for which the parasite load remaining in experiment [1] was 76.4% (inactive). In experiment [1], the viability was found to be 103%. In addition, the red/green cell ratio (normalised) in experiment [2] is 1.02 (inactive). For the same compound, the values for the normalised cell number in experiment [2] (setting [5]) and in experiment [2] (setting [6]) were 1.01 and 1.03, respectively. Further, the fold change in experiment [3] (setting [7]) was 0.83 (inactive); in experiment [3] (setting [8]), 2.71. Moreover, the results for the cell count in experiment [3] (setting [9]) and in experiment [3] (setting [10]) were 11300 and 13600, respectively.
For `CC[C@@H]1OC(=O)C[C@@H](O)[C@H](C)[C@@H](O[C@@H]2O[C@H](C)[C@@H](O)[C@H](N(C)C)[C@H]2O)[C@@H](CCN2C[C@H](C)C[C@H](C)C2)C[C@@H](C)C(=O)/C=C/C(C)=C\[C@@H]1CO[C@@H]1O[C@H](C)[C@@H](O)[C@@H](OC)[C@H]1OC`, in experiment [1], the parasite load remaining was 64.4% (inactive). For the same compound, the viability in experiment [1] worked out at 108%. Further, in experiment [2], the red/green cell ratio (normalised) was 0.98 (inactive). The normalised cell number was 1.1 in experiment [2] (setting [5]) and 1.07 in experiment [2] (setting [6]). Moreover, the results for the fold change in experiment [3] (setting [7]) and in experiment [3] (setting [8]) were 0.885 (inactive) and 3.65, respectively. Moreover, the cell count in experiment [3] (setting [9]) amounted to 12100; in experiment [3] (setting [10]), 13600.
`C[C@H]1CC2C([C@@H](O)C[C@@]3(C)C2CC[C@]3(O)C(=O)COC(=O)CCC(=O)O)[C@@]2(C)C=CC(=O)C=C12` (some centres not stated): in experiment [1], the parasite load remaining is 83.5% (inactive). The viability in experiment [1] was 148%. Also, in experiment [2], the red/green cell ratio (normalised) was 0.8 (inactive). For the same compound, the results for the normalised cell number in experiment [2] (setting [5]) and in experiment [2] (setting [6]) were 1.3 and 1.04, respectively. Besides, the fold change is 0.962 (inactive) in experiment [3] (setting [7]) and 2.48 in experiment [3] (setting [8]). Besides, the cell count in experiment [3] (setting [9]) came to 7610; in experiment [3] (setting [10]), 7910.
In the case of `C[C@]12C=CC(=O)C=C1CCC1C2[C@@H](O)C[C@@]2(C)C1CC[C@]2(O)C(=O)COC(=O)CCC(=O)O` (some centres not stated), the parasite load remaining in experiment [1] was 61.5% (inactive). Besides, the viability in experiment [1] was 98%. The red/green cell ratio (normalised) in experiment [2] is 0.99 (inactive). Besides, the normalised cell number was 1.15 in experiment [2] (setting [5]) and 1.14 in experiment [2] (setting [6]). In addition, the values for the fold change in experiment [3] (setting [7]) and in experiment [3] (setting [8]) were 0.822 (inactive) and 2.28, respectively. In addition, the cell count in experiment [3] (setting [9]) was 7880; in experiment [3] (setting [10]), 9580.

The values above are taken from PubChem BioAssay.
